Source: PubChem BioAssay (Tox21)
Inconclusive results are not listed. Activity calls are given as the source filed them. Unless noted, the call rests on the fitted dose curve.

Assays:
[1] = Nuclear factor erythroid 2-related factor 2/antioxidant responsive element (Nrf2/ARE) small molecule agonists: qHTS cell viability counter screen in human keratinocytes (AID 1919968; active means well fitted curve in the direction sought with a large enough effect in the repeat runs; an effect the other way counts as inactive or inconclusive; further: nearly all actives have a fitted effect of over 55% in size; further: potency means the concentration at half of the fitted maximal effect)
How it was run: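 KeratinoSens cells (HaCaT keratinocytes stably carrying an ARE-luciferase reporter) were seeded at 1,500 cells/well and rested 5 h at 37 C/5% CO2. They were then exposed to compounds in DMSO for 23 h. Viability was read by CellTiter-Fluor fluorescence after 1 h.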

[2] = Nuclear factor erythroid 2-related factor 2/antioxidant responsive element (Nrf2/ARE) small molecule agonists: luciferase reporter gene qHTS assay in human keratinocytes (AID 1919969); further: nearly all actives have a fitted effect of over 35% in size; further: potency means the concentration at half of the fitted maximal effect
[3] = molecular target: Gonadotropin-releasing hormone receptor (Homo sapiens) (UniProt P30968); assay: Human gonadotropin-releasing hormone receptor (GnRHR) small molecule agonists, calcium flux assay in GnRHR-HEK293 cells (AID 1920063); further: nearly all actives have a fitted effect of over 35% in size
How it was run: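 HEK293 cells stably expressing human GnRHR were plated 18 h at 37 °C, loaded with calcium dye 1 h at 37 °C, then given compound in agonist mode; fluorescence (Ex/Em 480/540) read kinetically for 3 min at 1 s intervals.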

[4] = molecular target: KiSS-1 receptor (Homo sapiens) (UniProt Q969F8); assay: Human kisspeptin (KISS1R) small molecule agonists, calcium flux assay in KISS1R-HEK293 cells (AID 1920064; active means well fitted curve in the direction sought with a large enough effect in the repeat runs; an effect the other way counts as inactive or inconclusive)
How it was run: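 HEK293 cells stably expressing human KISS1R were plated 18 h at 37 °C, loaded with calcium dye for 1 h at 37 °C, then given compound by pin tool. Fluorescence (Ex/Em 480/540) was read kinetically for 3 min.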

[5] = G protein-coupled receptor (GPCR) small molecule agonists, calcium flux assay: HEK293 wild type cell line counter screen (AID 1920065)
How it was run: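 Cells were plated and cultured 18 h at 37 C/5% CO2, then loaded with calcium dye for 1 h at 37 C. Compounds in DMSO were pin-transferred in agonist mode, and fluorescence (Ex/Em 480/540) was read kinetically for 3 min at 1 s intervals.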

[6] = p53 small molecule agonists, cell-based qHTS assay with human liver microsomes (AID 1963577);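 further: p53 response element beta-lactamase reporter cells with liver microsomes plus NADPH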
How it was run: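 Reporter activation was measured by LiveBLAzer fluorescence intensity in p53RE-bla cells, which had been exposed to compounds for 16 h at 37 C alongside 0.5 mg/mL human liver microsomes and 0.5 mg/mL NADPH (final concentrations).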

[7] = p53 small molecule agonists, cell-based qHTS assay with rat liver microsomes (AID 1963578)
How it was run: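 Compound in DMSO added to p53RE-bla cells 5 h post-plating; rat microsomes/NADPH 0.5 mg/mL final; 16 h, 37 C; LiveBLAzer 2 h RT.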

[8] = p53 small molecule agonists, cell-based qHTS assay with rat liver microsomes: qHTS cell viability counter screen (AID 1963580); further: nearly all actives have a fitted effect of over 45% in size; further: potency means the concentration at half of the fitted maximal effect
How it was run: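 p53RE-bla HCT-116 cells were exposed 16 h at 37 C to compounds with rat liver microsomes (0.5 mg/mL) and NADPH (0.5 mg/mL). Viability was measured in the same wells as ATP content by CellTiter-Glo luminescence.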

[9] = p53 small molecule agonists, cell-based qHTS assay: qHTS cell viability counter screen (AID 1963581); further: nearly all actives have a fitted effect of over 45% in size; further: potency means the concentration at half of the fitted maximal effect
How it was run: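 p53RE-bla HCT-116 cells were exposed to compounds for 16 h at 37 C; after the beta-lactamase FRET read in the same wells, CellTiter-Glo was added and luminescence (intracellular ATP) read after 30 min at room temperature.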

[10] = molecular target: 5-hydroxytryptamine receptor 2A (Homo sapiens) (UniProt P28223); assay: 5-hydroxytryptamine receptor 2A (HTR2A) small molecule antagonists, cell-based qHTS assay (AID 1963586); further: nearly all actives have a fitted effect of over 45% in size; further: potency means the concentration at half of the fitted maximal effect
How it was run: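 Antagonist-mode intracellular calcium assay: DOI (4 nM) added after 5 min compound pre-incubation at room temperature to dye-loaded HTR2A-CHO cells. Fluorescence followed for 3 min, sampled every second.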

[11] = molecular target: Muscarinic acetylcholine receptor M1 (Homo sapiens) (UniProt P11229); assay: Cholinergic receptor muscarinic 1 (CHRM1) small molecule antagonists, cell-based qHTS assay (AID 1963588); further: nearly all actives have a fitted effect of over 40% in size; further: potency means the concentration at half of the fitted maximal effect
How it was run: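 CHRM1-CHO calcium-flux assay, antagonist mode. Cells were seeded 18 h, dye-loaded 1 h at 37 C and given compound for 5 min at RT, then acetylcholine was added at 50nM. FDSS fluorescence was read 3 min; 15 concentrations, three runs.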

[12] = molecular target: Muscarinic acetylcholine receptor M1 (Homo sapiens) (UniProt P11229); assay: Cholinergic receptor muscarinic 1 (CHRM1) small molecule agonists, cell-based qHTS assay (AID 1963589); further: nearly all actives have a fitted effect of over 35% in size
How it was run: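 CHO cells stably expressing human CHRM1, seeded 18 h at 37 C/5% CO2, dye-loaded 1 h at 37 C, then given compound in agonist mode; intracellular calcium fluorescence read kinetically at 1 s intervals. Fifteen concentrations, three independent runs.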

[13] = molecular target: Beta-2 adrenergic receptor (Homo sapiens) (UniProt P07550); assay: Adrenergic beta2 receptor (ADRB2) small molecule antagonists, cell-based qHTS assay (AID 1963592); further: nearly all actives have a fitted effect of over 50% in size; further: potency means the concentration at half of the fitted maximal effect
How it was run: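 Cells (CHO, stable ADRB2 overexpression) incubated 18-20hr at 37C; compounds added from DMSO; agonist mix (1nM isoproterenol, 100uM IBMX, 25uM Ro-20-1724) added; 0.5hr RT; d2-cAMP and anti-cAMP-cryptate added; 1hr RT; 665/615 nm read.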

[14] = molecular target: D(2) dopamine receptor (Homo sapiens) (UniProt P14416); assay: Dopamine D2 receptor (DRD2) small molecule agonists, cell-based qHTS assay (AID 1963594); further: nearly all actives have a fitted effect of over 35% in size
How it was run: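 HEK293 cells stably expressing human DRD2, pre-treated with PDE inhibitor Ro20-1724 (0.1 mM final) and compound 10 min at room temperature, then stimulated with NKH477 (200nM […]) for 30 min. cAMP read by HTRF (665/620 nm).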

[15] = molecular target: D(2) dopamine receptor (Homo sapiens) (UniProt P14416); assay: Dopamine D2 receptor (DRD2) small molecule antagonists, cell-based qHTS assay (AID 1963595; active means well fitted inhibition curve with a large enough effect in the signal ratio in the repeat runs, with a control signal flat; the % refers to the signal ratio)
How it was run: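 HEK293 cells stably expressing DRD2 were preincubated with 0.1 mM Ro20-1724, then with compound for 10 min at room temperature. Cells were stimulated with 200 nM NKH477 plus 12 nM quinpirole for 30 min, and cAMP was read by HTRF.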

[16] = molecular target: 5-hydroxytryptamine receptor 2A (Homo sapiens) (UniProt P28223); assay: 5-hydroxytryptamine receptor 2A (HTR2A) small molecule agonists, cell-based qHTS assay (AID 1963587); further: nearly all actives have a fitted effect of over 30% in size
How it was run: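 CHO cells stably expressing human HTR2A, plated 18 h, loaded with calcium dye 1 h at 37 C. Agonist mode: compounds added and intracellular calcium fluorescence recorded kinetically for 2 min at 1 sec intervals.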

[17] = molecular target: Beta-2 adrenergic receptor (Homo sapiens) (UniProt P07550); assay: Adrenergic beta2 receptor (ADRB2) small molecule agonists, cell-based qHTS assay (AID 1963593);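 further: CHO cells stably overexpressing human ADRB2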
How it was run: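 CHO cells stably over-expressing ADRB2 were plated overnight at 37C, then dosed with compounds plus a stimulation mix containing 100uM IBMX and 25uM Ro-20-1724 for 0.5hr at room temperature. cAMP was measured by HTRF competition, 1hr.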

[18] = p53 small molecule agonists, cell-based qHTS assay (AID 1963582; active means well fitted activation curve with a large enough effect in the signal ratio in the repeat runs, not every such curve was filed as active; the % refers to the signal ratio; further: potency means the concentration at half of the fitted maximal effect)
How it was run: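 p53RE-bla beta-lactamase reporter cells rested 5 h at 37 C/5% CO2, then received compounds in DMSO by pin transfer and were incubated 16 h at 37 C. LiveBLAzer B/G FRET substrate was loaded for 2 h at room temperature before fluorescence reading.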

[19] = cAMP Responsive Elements (CRE) small molecule agonists, cell-based qHTS assay (AID 1963590)
How it was run: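 CRE-bla HEK 293T cells in DMEM with 10% dialyzed FBS, NEAA, pyruvate and 25 mM HEPES were plated 18 h at 37 C/5% CO2, then exposed to compounds in DMSO for 3 h before LiveBLAzer B/G FRET substrate addition.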

[20] = cAMP Responsive Elements (CRE) small molecule antagonists, cell-based qHTS assay (AID 1963591; active means well fitted inhibition curve with a large enough effect in the signal ratio in the repeat runs, not every such curve was filed as active; the % refers to the signal ratio)
How it was run: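 CRE-bla HEK293T cells were plated 18 h at 37 °C/5% CO2, pinned with compound in DMSO, then stimulated with NKH477 at 0.25 uM final for 3 h. LiveBLAzer B/G FRET substrate was added and plates incubated 2 h at room temperature.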

Measured: Potency

Chain of Muscarinic acetylcholine receptor M1 (Homo sapiens) (P11229 whole entry, looked up): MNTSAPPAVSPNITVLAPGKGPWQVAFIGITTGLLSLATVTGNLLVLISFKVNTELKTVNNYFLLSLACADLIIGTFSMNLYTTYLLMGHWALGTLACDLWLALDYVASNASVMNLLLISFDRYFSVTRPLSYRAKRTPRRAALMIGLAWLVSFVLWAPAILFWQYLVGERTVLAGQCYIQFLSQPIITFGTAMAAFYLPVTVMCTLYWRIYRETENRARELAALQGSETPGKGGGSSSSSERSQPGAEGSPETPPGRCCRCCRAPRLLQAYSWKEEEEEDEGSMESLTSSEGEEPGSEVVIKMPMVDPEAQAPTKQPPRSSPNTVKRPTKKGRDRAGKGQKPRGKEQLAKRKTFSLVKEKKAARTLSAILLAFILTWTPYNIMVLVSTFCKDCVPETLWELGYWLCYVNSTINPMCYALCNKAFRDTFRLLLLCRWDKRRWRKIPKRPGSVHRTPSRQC
Chain of KiSS-1 receptor (Homo sapiens) (Q969F8 whole entry, looked up): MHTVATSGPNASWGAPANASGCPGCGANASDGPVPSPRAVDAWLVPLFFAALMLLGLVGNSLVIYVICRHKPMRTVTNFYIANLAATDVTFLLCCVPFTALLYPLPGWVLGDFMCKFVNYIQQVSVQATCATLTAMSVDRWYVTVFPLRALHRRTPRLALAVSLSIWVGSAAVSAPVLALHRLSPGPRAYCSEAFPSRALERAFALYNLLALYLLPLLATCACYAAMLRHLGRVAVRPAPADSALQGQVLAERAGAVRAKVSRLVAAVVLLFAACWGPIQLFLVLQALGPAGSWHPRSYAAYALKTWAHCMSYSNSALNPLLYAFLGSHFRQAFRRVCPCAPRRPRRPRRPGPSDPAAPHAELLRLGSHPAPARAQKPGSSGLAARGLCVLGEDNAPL
Chain of Beta-2 adrenergic receptor (Homo sapiens) (P07550 whole entry, looked up): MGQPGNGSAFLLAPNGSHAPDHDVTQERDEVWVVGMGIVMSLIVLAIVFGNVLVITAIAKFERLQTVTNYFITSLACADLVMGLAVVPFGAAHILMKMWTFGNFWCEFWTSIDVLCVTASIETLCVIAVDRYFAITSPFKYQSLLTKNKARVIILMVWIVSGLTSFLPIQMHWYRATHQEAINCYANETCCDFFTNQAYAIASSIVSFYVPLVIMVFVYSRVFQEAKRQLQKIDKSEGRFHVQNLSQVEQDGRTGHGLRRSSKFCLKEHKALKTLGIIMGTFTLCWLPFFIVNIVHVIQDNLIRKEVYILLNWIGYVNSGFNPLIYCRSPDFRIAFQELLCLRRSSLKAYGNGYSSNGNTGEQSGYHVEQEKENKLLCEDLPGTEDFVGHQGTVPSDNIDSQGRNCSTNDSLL
Chain of D(2) dopamine receptor (Homo sapiens) (P14416 whole entry, looked up): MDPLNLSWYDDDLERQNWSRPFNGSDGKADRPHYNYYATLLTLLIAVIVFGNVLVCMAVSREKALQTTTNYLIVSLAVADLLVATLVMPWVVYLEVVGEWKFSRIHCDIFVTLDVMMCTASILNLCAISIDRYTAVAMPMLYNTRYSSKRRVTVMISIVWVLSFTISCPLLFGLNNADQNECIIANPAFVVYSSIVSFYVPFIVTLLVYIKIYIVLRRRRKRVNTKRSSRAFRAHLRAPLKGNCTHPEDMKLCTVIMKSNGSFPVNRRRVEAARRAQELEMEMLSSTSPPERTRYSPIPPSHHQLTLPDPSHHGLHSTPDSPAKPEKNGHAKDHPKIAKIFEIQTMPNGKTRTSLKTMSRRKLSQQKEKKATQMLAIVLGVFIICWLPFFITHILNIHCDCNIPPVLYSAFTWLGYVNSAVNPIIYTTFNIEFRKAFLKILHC
Chain of 5-hydroxytryptamine receptor 2A (Homo sapiens) (P28223 whole entry, looked up): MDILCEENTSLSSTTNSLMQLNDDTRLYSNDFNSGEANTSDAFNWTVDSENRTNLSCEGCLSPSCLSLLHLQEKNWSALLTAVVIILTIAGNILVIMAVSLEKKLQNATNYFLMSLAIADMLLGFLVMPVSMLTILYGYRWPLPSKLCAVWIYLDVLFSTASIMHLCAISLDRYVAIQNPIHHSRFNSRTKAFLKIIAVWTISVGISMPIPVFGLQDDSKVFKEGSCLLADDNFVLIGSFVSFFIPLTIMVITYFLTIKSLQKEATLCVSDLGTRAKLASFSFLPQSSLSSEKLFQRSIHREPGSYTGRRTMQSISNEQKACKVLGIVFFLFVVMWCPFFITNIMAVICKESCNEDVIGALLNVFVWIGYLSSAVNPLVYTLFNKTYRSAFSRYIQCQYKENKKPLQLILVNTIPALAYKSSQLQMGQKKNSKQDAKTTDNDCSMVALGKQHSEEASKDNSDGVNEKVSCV
Chain of Gonadotropin-releasing hormone receptor (Homo sapiens) (P30968 whole entry, looked up): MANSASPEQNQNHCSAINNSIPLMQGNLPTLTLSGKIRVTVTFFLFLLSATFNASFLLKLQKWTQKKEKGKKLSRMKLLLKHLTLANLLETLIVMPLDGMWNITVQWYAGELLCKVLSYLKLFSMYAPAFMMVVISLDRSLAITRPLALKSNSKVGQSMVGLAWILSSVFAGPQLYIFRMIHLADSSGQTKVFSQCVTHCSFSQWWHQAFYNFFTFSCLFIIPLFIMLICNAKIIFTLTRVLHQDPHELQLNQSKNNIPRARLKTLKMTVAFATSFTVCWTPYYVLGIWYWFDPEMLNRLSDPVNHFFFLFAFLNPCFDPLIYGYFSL

CCCCCCCC/C=C\CCCCCCCCOCCO
active: [1] 22.4 µM | [8] 53 µM | [9] 21.1 µM | [10] 24.4 µM
inactive: [2] | [3] | [4] | [5] | [6] | [7] | [11] | [12] | [13] | [14]

C[N+]1(CC2COC(c3ccccc3)(C3CCCCC3)O2)CCCCC1 (stereo not drawn)
inactive: [1] | [2] | [3] | [4] | [5] | [6] | [7] | [8] | [9] | [10] | [11] | [12] | [13] | [14] | [15]

C/C=C\C/C=C/CCCCCCCCOC(C)=O
inactive: [1] | [3] | [4] | [5] | [6] | [7] | [8] | [9] | [10] | [16] | [11] | [12] | [13] | [17] | [15]
active: [2] 68.6 µM

C#C[C@]1(OC(C)=O)CC[C@H]2[C@@H]3CCC4=C[C@@H](OC(C)=O)CC[C@@H]4[C@H]3CC[C@@]21C
inactive: [1] | [2] | [3] | [4] | [5] | [6] | [7] | [8] | [9] | [18] | [19] | [13] | [14] | [15]

CC(C(=O)O)c1ccc(CC2CCCC2=O)cc1 (stereo not drawn)
inactive: [1] | [2] | [3] | [4] | [5] | [6] | [7] | [8] | [9] | [18] | [19] | [20] | [13] | [14] | [15]

CC[C@@]1(O)C(=O)OCc2c1cc1n(c2=O)Cc2c-1nc1ccccc1c2/C=N/OC(C)(C)C
active: [10] 5.79 µM | [11] 20.5 µM
inactive: [1] | [2] | [3] | [4] | [5] | [6] | [7] | [8] | [9] | [16] | [12] | [13] | [15]

Fc1ccc([C@@H]2CCNC[C@H]2COc2ccc3c(c2)OCO3)cc1
inactive: [1] | [2] | [3] | [4] | [5] | [6] | [7] | [8] | [9] | [19] | [20] | [13] | [15]

CN(CCOc1ccc(NS(C)(=O)=O)cc1)CCc1ccc(NS(C)(=O)=O)cc1
inactive: [1] | [2] | [3] | [4] | [5] | [6] | [7] | [8] | [9] | [10] | [16] | [12] | [19] | [20] | [13] | [15]
active: [11] 8.18 µM

Cc1ccc(C(=O)c2ccccc2)cc1
inactive: [1] | [2] | [3] | [4] | [5] | [6] | [7] | [8] | [18] | [10] | [16] | [11] | [12] | [13] | [17] | [15]

C[C@H]1O[C@@H](n2cc(F)c(=O)[nH]c2=O)[C@H](O)[C@@H]1O
inactive: [1] | [2] | [3] | [4] | [5] | [6] | [7] | [8] | [9] | [19] | [20] | [13] | [17] | [14] | [15]
active: [18] 15.8 µM

CC(C)=CCC1C(=O)N(c2ccccc2)N(c2ccccc2)C1=O
active: [2] 29.8 µM
inactive: [1] | [3] | [4] | [5] | [6] | [7] | [8] | [9] | [10] | [16] | [11] | [12] | [20] | [17] | [14]

Cc1cc2c(OCC(CNC(C)(C)C)OC(=O)c3ccccc3)cccc2[nH]1 (stereo not drawn)
active: [13] 0.168 µM
inactive: [1] | [2] | [3] | [4] | [5] | [6] | [7] | [8] | [9] | [18] | [19] | [20] | [14] | [15]

CN1CCN(C(c2ccccc2)c2ccccc2)CC1
inactive: [1] | [2] | [3] | [4] | [5] | [6] | [7] | [8] | [9] | [18] | [19] | [20] | [13] | [14] | [15]

CC(=O)NO
inactive: [1] | [2] | [3] | [4] | [5] | [6] | [7] | [8] | [18] | [10] | [16] | [11] | [12] | [19] | [20] | [13] | [17] | [14]

CCCCOc1ccc(OCCCN2CCOCC2)cc1
inactive: [1] | [2] | [3] | [4] | [5] | [6] | [7] | [8] | [9] | [18] | [13] | [17] | [15]
